Rows were chosen to be rich in hits. Some 3.9% of all compounds tested hit in one or more screens of this group.
UBC9 SUMO inh: inhibitors of human SUMOylation (UBC9); inhibition, % at 35 µM; HTRF SUMOylation assay, SAE1/SAE2 + UBC9, in vitro; AID 2006; actives 0.36% (n = 290,000); P63279; in the data active means inhibition above about 50%, passing the limit was not always enough; inconclusive means no clear call, values can overlap the other calls
Cardio protect: myocardial damage modulation in H9c2 cells. actives 0.63% (n = 360,000). protection from H2O2 cell death, % at 20 µM. H9c2 cardiomyocytes, H2O2 injury protection, ATPLite, 2 h;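 active means compounds giving at least 50% protection of heart cells from peroxide-induced death in the single-dose screen, raw or plate-pattern-corrected value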
ALR H2O2 inh: blocks human ALR sulfhydryl oxidase activity. P55789. purified ALR, DTT oxidation, H2O2 HRP-luminol luminescence. inhibition, % (concentration not given with the values). actives 3.8% (n = 290,000). AID 485317;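 active means mean replicate inhibition above about 79%, with every replicate also reaching it, limit read from the data; inconclusive means only one of the two criteria met; inactive means mean below limit and not every replicate reaching it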
Target sequence (P55789 whole entry, looked up): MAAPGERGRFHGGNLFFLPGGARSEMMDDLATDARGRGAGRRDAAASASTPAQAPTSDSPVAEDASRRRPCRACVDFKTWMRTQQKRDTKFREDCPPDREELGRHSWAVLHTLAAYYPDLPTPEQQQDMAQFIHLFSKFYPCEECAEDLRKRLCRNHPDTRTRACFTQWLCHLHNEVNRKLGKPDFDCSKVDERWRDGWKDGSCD
NTR1 ag: NTR1 (human) agonism; actives 0.17% (n = 330,000); P30989; activation, % at 20 µM; NTR1-U2OS beta-arrestin-GFP spot imaging, agonist mode;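 active means activation at or above 40% of the spot to cytoplasm intensity ratio, with at least 20 cells analyzed; inconclusive means wells under 20 cells, flagged as cytotoxic or low count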
Target sequence (P30989 whole entry, looked up): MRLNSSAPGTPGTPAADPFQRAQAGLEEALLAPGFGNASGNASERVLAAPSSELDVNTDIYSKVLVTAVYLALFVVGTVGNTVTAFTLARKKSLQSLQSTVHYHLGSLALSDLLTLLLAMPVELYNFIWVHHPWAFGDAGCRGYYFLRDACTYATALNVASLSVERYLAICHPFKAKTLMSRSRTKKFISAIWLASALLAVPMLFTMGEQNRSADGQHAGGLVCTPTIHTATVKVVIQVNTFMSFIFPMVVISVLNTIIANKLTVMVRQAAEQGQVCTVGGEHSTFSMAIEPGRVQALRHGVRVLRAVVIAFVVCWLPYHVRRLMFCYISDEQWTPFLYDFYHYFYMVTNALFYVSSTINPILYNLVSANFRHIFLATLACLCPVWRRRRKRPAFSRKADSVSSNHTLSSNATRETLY
Large screens that a line does not name were inactive.

Cc1ccc(NC2CCCN(C(=O)Cc3nonc3C)C2)cc1C (stereo not given)	ALR H2O2 inh 99
CC(=O)N/N=C/c1cc(C)n(-c2ccc(Br)cc2)c1C	ALR H2O2 inh 98
COc1cc(C=C2C(=O)c3ccccc3C2=O)ccc1O	none
Cc1ccc([N+](=O)[O-])cc1N=Nc1c(C)[nH]n(C(N)=S)c1=O	ALR H2O2 inh 98.0
CCCN1CCCc2cc(CN(CCCN3CCOCC3)C(=O)Nc3ccc(OCC)cc3)ccc21	ALR H2O2 inh 99.3
O=C(O)c1cc(N/N=C/c2ccc(N3CCOCC3)cc2)ccc1Cl	ALR H2O2 inh 97
CCOc1cc(/C=N\NC(=O)CC(=O)NCCc2ccccc2)ccc1O	ALR H2O2 inh 99.5
Cn1c(=O)[nH]c(=O)c2c1nc(NCCc1ccccc1)n2CC(O)COc1ccccc1 (stereo not given)	Cardio protect 59.5
COc1cc(-c2cc(NC(C)=O)c3ncc(-c4ccc(F)cc4)n3c2)cc(OC)c1OC	Cardio protect 53.9 (no result: UBC9 SUMO inh, ALR H2O2 inh, NTR1 ag)
O=C(O)c1ccccc1NC(c1ccccc1)c1ccc(Cl)cc1 (stereo not given)	ALR H2O2 inh 91
COc1cc(/C=N/NC(=O)Cc2nnc(NC(=O)c3ccccc3)s2)ccc1O	none
O=C(CSC1=NCCN1)NC1CCCCCC1	none
CC1=C(C(=O)Nc2ccccn2)C(c2ccccc2Cl)NC(=S)N1 (stereo not given)	none
Cc1ccc(C(=O)NNC(=S)Nc2cccc(Cl)c2Cl)cc1[N+](=O)[O-]	ALR H2O2 inh 97.5
CC1CCN(C(=O)N2c3ccccc3Sc3ccccc32)CC1	ALR H2O2 inh 89
O=C1Nc2ccccc2C12OCC(COc1ccc(Cl)cc1)O2 (stereo not given)	none
CCOC(=O)c1c(NC(=O)C2C3C=CC(C3)C2(C)C(=O)O)sc2c1CCCC2 (stereo not given)	ALR H2O2 inh 91.0
C=CCSc1nnc2c(n1)OC(c1ccco1)Nc1ccccc1-2 (stereo not given)	ALR H2O2 inh 97.5
C/C(=N\NC(=O)c1nnn(-c2nonc2N)c1CN1CCc2ccccc21)c1ccccc1O	Cardio protect 58.0
CC(Oc1ccccc1)C(=O)N1CCN(S(=O)(=O)c2ccc(OC(F)(F)F)cc2)CC1 (stereo not given)	none (no result: UBC9 SUMO inh, ALR H2O2 inh, NTR1 ag)
CCOC(=O)c1cccc(NC(=O)CNS(=O)(=O)c2cccs2)c1	none
COc1cccc(C(=O)NC(=S)Nc2ccc(Cl)cc2C(=O)O)c1	ALR H2O2 inh 97.4
CCN(CC)c1ccc(NC(=O)OC)cc1	ALR H2O2 inh 91.2
CCCCOc1ccc(CC(=O)NO)cc1	ALR H2O2 inh 91
COc1ccc(-c2csc(Cc3nnc4n3CCCCC4)n2)cc1OC	ALR H2O2 inh 97.5
O=C(CSCC(=O)NN=Cc1ccccc1O)NN=Cc1ccccc1O	none (no result: UBC9 SUMO inh, ALR H2O2 inh, NTR1 ag)
CCOc1cc(/C=C2/C(=N)N3C(=NC2=O)SN=C3S(C)(=O)=O)ccc1OS(=O)(=O)c1ccccc1	ALR H2O2 inh 94.8
COc1cccc(N2CCN(c3nc(C)cc(C)c3C#N)CC2)c1	ALR H2O2 inh 86
CCc1c(C)c2cc(Cl)c(O)c(CN3CCCC3)c2oc1=O	none
COCCCNC(=S)N/N=C/c1ccc(N(C)C)cc1Cl	none
CCOC(=O)C[C@H]1c2ccc(C(F)(F)F)cc2S(=O)(=O)N1Cc1ccccc1	none (no result: UBC9 SUMO inh, ALR H2O2 inh)
COC(=O)c1ccc(CSc2n[nH]c(=S)s2)o1	ALR H2O2 inh 92
Cc1cccc(Oc2ccc(NC(=O)c3ccccc3C(=O)O)cc2)c1	ALR H2O2 inh 98
O=c1cc(CSc2ccc(Cl)cc2)[nH]c2[nH]n(-c3ccccc3)c(=O)c12	ALR H2O2 inh 84.7
O=C(O)c1ccc(/C=N/Nc2ccc(C(F)(F)F)cn2)cc1	none (no result: ALR H2O2 inh, NTR1 ag)
Cc1n[nH]c(=S)n(NC(=O)/C=C/C(=O)Nn2c(=S)[nH]nc(C)c2=O)c1=O	UBC9 SUMO inh 99.0 (no result: ALR H2O2 inh, NTR1 ag)
O=C(O)COc1ccccc1O	none
COc1ccc(S(=O)(=O)N2CCC(C(=O)NC3CCCC3)CC2)cc1OC	none
CCOC(=O)Cc1csc(NC(=O)Nc2ccc(C)cc2)n1	none
COc1ccc(N2C(=O)CC(Nc3ccc(N4CCOCC4)cc3)C2=O)c(OC)c1 (stereo not given)	ALR H2O2 inh 98
COc1ccc(N2CCN(CCCNC(=O)CCC(=O)N3CCOc4ccc(Cl)cc43)CC2)cc1	ALR H2O2 inh 99
CCCCCC(=O)Nc1ccc(-c2csc(N)n2)cc1	ALR H2O2 inh 99.0
Cc1nn(-c2ccccc2)c(N2CCCC2)c1/C=N/Nc1ccc(S(N)(=O)=O)cc1[N+](=O)[O-]	none (no result: ALR H2O2 inh)
CCN1CCCc2cc(CN(CCN3CCOCC3)C(=S)Nc3cccc(OC)c3)ccc21	ALR H2O2 inh 86.9
CC(C)c1ccccc1OCCNC(=S)NC(=O)c1cccnc1	none (no result: ALR H2O2 inh)
Cn1c(Cn2cnc([N+](=O)[O-])n2)nnc1SCC(=O)Nc1ccccc1	none
Cc1occc1C(=O)Nc1c(F)c(F)c(F)c(F)c1F	ALR H2O2 inh 97
Cc1ccc(-c2nsc(SCC(=O)NCC3CCCO3)n2)cc1 (stereo not given)	none
C[n+]1ccc(C(=O)NCCC[N+](C)(C)C)cc1/C=N/O	none
COc1ccc([N+](=O)[O-])cc1NS(=O)(=O)c1ccc(C(=O)N2CCCC2)cc1	none (no result: UBC9 SUMO inh)
COc1cc(/C=N/N2C(C)CCCC2C)cc(OC)c1O (stereo not given)	ALR H2O2 inh 100
Cc1ccc([C@H]2C(C(=O)O)=CC[C@@H](c3ccc(C)cc3)N2S(=O)(=O)c2ccccc2C)cc1	none (no result: UBC9 SUMO inh, ALR H2O2 inh)
O=C(NCCCO)c1ccc2nc(-c3ccco3)c(-c3ccco3)nc2c1	UBC9 SUMO inh inconclusive (no result: ALR H2O2 inh, NTR1 ag)
Cc1c(NC(=S)NC(=O)c2cccc3ccccc23)cccc1C(=O)O	none
Nc1cc(S(=O)(=O)N2CCCCC2)ccc1N1CCCCC1	none (no result: UBC9 SUMO inh, ALR H2O2 inh)
Cc1nonc1NC(=O)CSc1nc(CCC2CCCC2)nc2ccccc12	none
O=C(CNC(=O)c1nc[nH]c1C(=O)N1CCc2ccccc2C1)OCc1ccccc1	Cardio protect 104.8 (no result: ALR H2O2 inh)
Cc1cc(Cl)nc(SCC(=O)c2ccccc2)n1	none
COc1cccc2c(SCC(=O)N/N=C/c3ccccc3)cc(C)nc12	ALR H2O2 inh 99
COc1ccc(-c2nc(CN3CCC(C(=O)N4CCc5ccccc54)CC3)c(C)o2)cc1OC	none
COc1cc(/C=N/NC(=O)c2nnn(-c3nonc3N)c2-c2cccs2)ccc1O	ALR H2O2 inh 89
Cc1ccccc1C(=O)Nc1cccc(C(=O)N/N=C/c2ccc3c(c2)OCO3)c1	none
C=CCc1c(C)nc(SCC(N)=O)[nH]c1=O	none
COc1ccc(N=Cc2nc(-c3ccco3)oc2O)cc1	ALR H2O2 inh 91.5
Nc1ccc(-c2nc3ccc([N+](=O)[O-])cc3[nH]2)cc1	ALR H2O2 inh 97
Cc1ccsc1/C=C1/SC(N2CC(C)OC(C)C2)=NC1=O (stereo not given)	ALR H2O2 inh 99.1
O=C(O)c1ccc(/C=N/Nc2cccc(C(F)(F)F)c2)cc1	none
CCOC(=O)c1c(NC(=O)C(=O)N/N=C/c2ccc(OCC)cc2)sc2c1CCCCC2	none
N#Cc1c2c(c(Nc3ccccc3)n3c1nc1ccccc13)CCC2	none
COc1ccc(N(C)S(=O)(=O)c2cccc(C(=O)Nc3cccc(C(=O)NC4CC4)c3)c2)cc1	ALR H2O2 inh 94 (no result: UBC9 SUMO inh)
S=c1nc(-c2cc(Cl)ccc2Cl)[nH][nH]1	none
COc1ccc(-n2nnnc2SCC(N)=O)cc1	none
Cc1ccc(C)c(-n2c(-c3csc(C)c3C)n[nH]c2=S)c1	ALR H2O2 inh 89.4
COc1ccc(OC)c(/C=N/NC(=O)c2cc3c(OC)cccc3[nH]2)c1	none
O=C(O)c1cc(O)ccc1NC(=O)c1cccc2ccccc12	ALR H2O2 inh 95.5
COc1cc(/C=N\NC(=O)CC(=O)NCCc2ccccc2)ccc1O	ALR H2O2 inh 99.3
COc1ccc(OC)c(C(=O)COC(=O)c2cc(C)oc2C)c1	none
